Compound activity from PubChem BioAssay.
ATXN2 expr inh – ATXN2 expression inhibition; HEK-293 ATXN2-luciferase reporter, luminescence, 24 h; Potency, µM (titrated, usually from 57 µM), without a hit: top-dose activity change, negative = inhibition, hits mostly inhibitors; 0.72% of 360,000 active; also: potency is read from the fitted curve at half-maximal effect; % is scaled to controls: 0 for no effect and ±100 for the full control effect; nearly all actives have a fitted effect of over 55% in size
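qHTS (up to 57 uM final) was run with 24 h compound exposure of reporter cells at 37 °C. Each well was multiplexed: SteadyGlo luminescence measured ATXN2-luciferase expression after a fluorogenic Gly-Phe-AFC viability readout (25 uM final).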
DT40 TDP1 CPT – DT40-hTDP1 cell growth loss with CPT. 12% of 420,000 active. Potency, µM (top dose mostly 46.2 µM), for inactives: top-dose activity change, negative = growth inhibition, usual class: inhibitors. chicken DT40 Tdp1-/-;hTDP1 cells + 20 nM CPT, ATP luminescence, 48 h; also: potency is read from the fitted curve at half-maximal effect; % is scaled to controls: 0 for no effect and ±100 for the full control effect; nearly all actives have a fitted effect of over 55% in size
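Chicken DT40 Tdp1-/- cells stably complemented with human TDP1 were seeded at 400 cells/well in medium containing 20 nM camptothecin, exposed to pin-transferred compounds, and grown at 37 °C for at least 48 hr. Viability was read as ATP luminescence.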
S2 tox – cell viability loss in ATXN counter-screen | Potency, µM (titrated, usually from 56.7 µM), usual class: cytotoxic | 0.49% of 400,000 active | AID 651635 | S2 cells (HEK-293 line with an ATXN2-luciferase reporter) viability, CellTiter-Fluor protease fluorescence, 24 h; also: potency is read from the fitted curve at half-maximal effect; nearly all actives have a fitted effect of over 40% in size
TDP1 cell noCPT – qHTS for Inhibitors of human tyrosyl-DNA phosphodiesterase 1 (TDP1): qHTS in cells in absence of CPT | DT40 Tdp1-/- hTDP1 cells, no CPT, ATP luminescence, 48 h | AID 686978, 2013 | 15% of 420,000 active | Potency, µM (top dose mostly 46.2 µM), without a hit: at the highest dose activity change, negative = growth inhibition, usual class: inhibitors; also: potency is read from the fitted curve at half-maximal effect; % is scaled to controls: 0 for no effect and ±100 for the full control effect; nearly all actives have a fitted effect of over 55% in size
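DT40 Tdp1-/-;hTDP1 cells, no CPT (DMSO vehicle only), 400 cells/well; compounds pin-transferred; ≥48 hr, 37 °C; CellTiter-Glo 30 min RT dark, luminescence read.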
TGFb inhibitor – inhibitors of TGF-b signaling. HepG2 CAGA-GFP TGF-b/SMAD3 reporter, GFP fluorescence, 18 h; TGF-beta stimulated, 500 pg/mL final. Potency, µM (doses to about 46.1 µM), inactives show at the highest dose activity, negative = inhibition, actives largely listed as inhibitors. 1.2% of 410,000 active. AID 588855; also: potency is read from the fitted curve at half-maximal effect; % is scaled to controls: 0 for no effect and ±100 for the full control effect; nearly all actives have a fitted effect of over 65% in size
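Inhibition of TGF-beta-driven CAGA-GFP reporter expression in HEPG2 cells is measured by cellular GFP fluorescence after 18 h stimulation with 500 pg/mL recombinant TGF-beta in 1% FBS medium at 37 degrees C.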
HepG2 tox-1 – counter-screen for TGF-b inhibitors: cytotoxicity in HepG2 cells | HepG2 CAGA-GFP viability, ATP luminescence, 18 h | Potency, µM (series often up to 46.1 µM), without a hit: at the top dose activity change, negative = cytotoxicity, hits mostly cytotoxic | 0.76% of 410,000 active | AID 588856; also: potency is read from the fitted curve at half-maximal effect
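HepG2 CAGA-GFP cells (1000/well, DMEM with 1% FBS) received compound, then TGF-beta at 500 pg/mL final, and were incubated 18 hours at 37 degrees C. Viability was read by CellTiter-Glo luminescence. Media-only wells were set as complete cell-killing and DMSO as no toxicity.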
TGFb CAGA inh – TGF-b pathway inhibition, cherry-pick retest. shares compounds with TGFb inhibitor. HepG2 CAGA-GFP TGF-b reporter, GFP fluorescence, 18 h; cells stimulated with TGF-beta, 500 pg/mL. Potency, µM (series often up to 46.1 µM), for the others: at the highest dose activity, negative = inhibition, usual class: inhibitors. 63% of 1,600 active. AID 720534; also: potency is read from the fitted curve at half-maximal effect; % is scaled to controls: 0 for no effect and ±100 for the full control effect; nearly all actives have a fitted effect of over 65% in size
HepG2 tox-2 – toxic to HepG2 cells in TGF-b counterscreen; shares compounds with TGFb inhibitor; AID 720535; 27% of 1,600 active; Potency, µM (highest dose often 46.1 µM), for inactives: at the highest dose activity, negative = cytotoxicity, usual class: inhibitors; HepG2 CAGA-GFP viability, ATP luminescence, 18 h; cells stimulated with TGF-beta, 500 pg/mL; also: potency is read from the fitted curve at half-maximal effect; % is scaled to controls: 0 for no effect and ±100 for the full control effect; nearly all actives have a fitted effect of over 70% in size
TGFb CCL64 inh – TGF-b inhibition, CCL64 orthogonal assay | AID 720536 | shares compounds with TGFb inhibitor | Potency, µM (highest dose often 46.1 µM), without a hit: at the highest dose activity, negative = inhibition, actives largely listed as inhibitors | 41% of 1,600 active | CCL64 CAGA-GFP reporter, TGF-b stimulated, GFP fluorescence, 18 h; also: potency is read from the fitted curve at half-maximal effect; nearly all actives have a fitted effect of over 65% in size
COP TGFb inh – validation of TGF-b inhibitors in HepG2 COP promoter reporter; shares compounds with TGFb inhibitor; HepG2 COP-GFP TGF-b reporter, GFP fluorescence, 18 h; cells stimulated by added recombinant TGF-beta; Potency, µM (titrated, usually from 46.1 µM), for inactives: top-dose activity, negative = inhibition, usual class: inhibitors; 3% of 1,600 active; AID 720537; also: potency is read from the fitted curve at half-maximal effect; nearly all actives have a fitted effect of over 70% in size
SK-N-SH 3D tox – reduced viability of SK-N-SH 3D spheroids, orthogonal test; shares compounds with ATXN2 expr inh; SK-N-SH 3D spheroid viability, PI/Hoechst imaging, 72 h; Potency, µM (highest dose often 30.7 µM), most hits filed as inhibitors; 70% of 65 active
SJ-GBM2 3D tox – lowers viability of SJ-GBM2 3D spheroids. shares compounds with ATXN2 expr inh. SJ-GBM2 3D spheroid viability, PI/Hoechst imaging, 72 h. Potency, µM (titrated, usually from 30.7 µM), usual class: inhibitors. 80% of 65 active
Daoy 3D tox – kills Daoy spheroids in orthogonal 3D test; shares compounds with ATXN2 expr inh; 50% of 65 active; Potency, µM (titrated, usually from 30.7 µM), most hits filed as inhibitors; Daoy 3D spheroid viability, PI/Hoechst imaging, 72 h
TC32 3D casp – caspase activation in TC32 3D spheroids, orthogonal test; shares compounds with ATXN2 expr inh; Potency, µM (titrated, usually from 30.7 µM), usual class: inhibitors; TC32 3D spheroids, caspase-3/7 fluorescence imaging, 24 h; AID 1347138; 30% of 65 active
TC32 3D tox – TC32 3D spheroid viability loss; shares compounds with ATXN2 expr inh; TC32 3D spheroid viability, PI/Hoechst imaging, 72 h; Potency, µM (titrated, usually from 30.7 µM), hits mostly inhibitors; 60% of 65 active
MG63 spheroid – kills MG-63 (6-TG R) spheroids in orthogonal 3D test; shares compounds with ATXN2 expr inh; MG-63 (6-TG R) 3D spheroid viability, PI/Hoechst imaging, 72 h; Potency, µM (highest dose often 30.7 µM), most hits filed as inhibitors; 50% of 65 active; AID 1347140
RD 3D tox – kills RD rhabdomyosarcoma spheroids in orthogonal 3D test. 50% of 65 active. RD rhabdomyosarcoma 3D spheroid viability, PI/Hoechst imaging, 72 h. Potency, µM (highest dose often 30.7 µM), hits mostly inhibitors. AID 1347141. shares compounds with ATXN2 expr inh
Starred values were filed as active, the others as inactive; i = inactive; ? = inconclusive; . = no result given; ! = repeats disagree; [ ] = another dose, or the depositor's remark. Sampled rows, rich in hits. Any-hit rate of the full collection: about 17%. Calls follow the shape of the dose curve; as a rule, active = well fitted curve in the direction sought with a large enough effect; inconclusive = small, poorly fitted or top-dose-only effect, or another doubt; inactive = no such curve, though single readings can be large; an effect the other way counts as inactive or inconclusive.

SMILES	ATXN2 expr inh	DT40 TDP1 CPT	S2 tox	TDP1 cell noCPT	TGFb inhibitor	HepG2 tox-1	TGFb CAGA inh	HepG2 tox-2	TGFb CCL64 inh	COP TGFb inh	others
COc1ccc(CN2CCCC(c3nc(-c4ccncc4)ncc3-c3ccccc3)C2)cc1OC (centres undefined)	.	-4.7%[9.04 µM]	i	-3.3%	.	.	.	.	.	.
CC(C)(C)C(=O)OCOP(=O)(COCCn1cnc2c(N)ncnc21)OCOC(=O)C(C)(C)C	3.55µM*!	-26.5%	i	-25.3%	.	.	.	.	.	.	SK-N-SH 3D tox=5.11µM*;SJ-GBM2 3D tox=4.06µM*;Daoy 3D tox=?;TC32 3D casp=i;TC32 3D tox=2.56µM*;MG63 spheroid=?;RD 3D tox=?
O=C1/C(=C/c2cccc(Cl)c2)SC(=S)N1CCC(=O)N1CCCCC1CCO (centres undefined)	.	?	?	?	-28.7%	-27.8%	.	.	.	.
COc1ccc(Nc2nccc(-c3cccc(N)c3)n2)cc1	-54.6%	?	?	?	10µM*	-11.3%	8.2µM*	5.8µM*	8.2µM*	43.4%
O=C(c1cccnc1)N1N=C(c2cccs2)CC1c1ccc(F)cc1 (centres undefined)	-16.6%	6.2%	i	-21.5%	?	-13.6%	.	.	.	.
Oc1cccc(Nc2nc(-c3ccccc3Cl)nc3ccccc23)c1	-26.5%	16.4µM*	?	13µM*	-20.2%	-8.3%	?	-14.6%	?	32.4%
CCCNC(=O)C1(C)CCCN(C(=O)CN2C(=O)c3ccccc3C2=O)C1 (centres undefined)	-3.3%	3.7%	i	7.9%	3.7%	2.3%	.	.	.	.
O=C(O)CCC(=O)N1CCN(S(=O)(=O)c2ccc3ccccc3c2)CC1	20.8%	-20.6%	i	?	2.1%	-6.3%	.	.	.	.
COc1cc([C@@H]2c3cc4c(cc3C(O[C@@H]3O[C@@H]5CO[C@@H](c6cccs6)OC5[C@H](O)[C@H]3O)C3COC(=O)[C@@H]32)OCO4)cc(OC)c1O (some centres undefined)	.	.	.	.	.	.	.	.	.	.	SK-N-SH 3D tox=0.0574µM*;SJ-GBM2 3D tox=0.0323µM*;Daoy 3D tox=0.0406µM*;TC32 3D casp=?;TC32 3D tox=0.0162µM*;MG63 spheroid=4.06µM*;RD 3D tox=5.74µM*
COc1ccc(CC2(C)OC(c3ccccc3)=NN2C(C)=O)cc1 (centres undefined)	6.8%	12.4%	i	-4.9%	-1.2%	8.6%	.	.	.	.
N#C/C(=C(/O)c1ccc([N+](=O)[O-])cc1)c1nc2ccccc2[nH]1	-7.7%	-8.8%	i	?	16.9%	-18.9%	.	.	.	.
C[C@]12C=CC(=O)C=C1CC[C@H]1[C@@H]3C[C@@H](O)[C@](O)(C(=O)CO)[C@@]3(C)C[C@H](O)[C@@]12F	-5.1%	0.4%	i	1.7%	40.0%	-1.4%	.	.	.	.	SK-N-SH 3D tox=?;SJ-GBM2 3D tox=0.456µM*;Daoy 3D tox=i;TC32 3D casp=?;TC32 3D tox=7.22µM*;MG63 spheroid=i;RD 3D tox=i
CCOC(=O)c1c(C)[nH]c(C)c1S(=O)(=O)N1CCCC(C(=O)NCc2ccc(N(C)C)cc2)C1 (centres undefined)	0.4%	?	i	0.8%	-20.0%	-4.1%	.	.	.	.
CCc1nnc(NC(=O)C2CC(=O)N(C3CCCCC3)C2)s1 (centres undefined)	-3.9%	2.9%	i	0.5%	-1.1%	4.8%	.	.	.	.
COc1c(C)c2c(c(O)c1C/C=C(\C)CCC(=O)OCCN1CCOCC1)C(=O)OC2	40.4%	0.133µM*	?	0.168µM*	.	.	.	.	.	.	SK-N-SH 3D tox=?;SJ-GBM2 3D tox=0.228µM*;Daoy 3D tox=?;TC32 3D casp=i;TC32 3D tox=?;MG63 spheroid=0.81µM*;RD 3D tox=?
CN(Cc1cccs1)c1nc(-c2cccnc2)nc2ccccc12	-24.3%	23.1µM*	.	?	14.1µM*	-8.3%	25.9µM*	?	18.4µM*	39.6%
Cc1ccsc1/C=N/NC(=O)c1cc(-c2ccncc2)nc2ccccc12	-8.4%	0.581µM*	i	0.581µM*	?	-13.9%	-71.4%	-27.0%	6.51µM*	-15.7%
CCOC(=O)c1cc(-c2ccccc2)n(-c2cccc(C(=O)Nc3ccc(OCC)cc3)c2)c1C	.	?	.	?	0.0%	-10.4%	.	.	.	.
Cc1ccc(SC[C@H](C)CN2CC[C@H](C(C)(C)C)CCC2=O)cc1	-19.4%	?	i	16.4µM*	10µM*	11.2µM*!	?	?	20.6µM*	26.9%
O=C1NCC(COc2ccc([N+](=O)[O-])cc2)O1 (centres undefined)	5.7%	-2.8%	i	24.1%	7.0%	-7.5%	.	.	.	.
